Screening data from PubChem BioAssay.
TDP1 cell CPT = DT40-hTDP1 cell growth loss with CPT | chicken DT40 Tdp1-/-;hTDP1 cells + 20 nM CPT, ATP luminescence, 48 h | Potency, µM (doses to about 46.2 µM), hits mostly inhibitors | 12% of 420,000 active; further: nearly all actives have a fitted effect of over 55% in size
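Chicken DT40 Tdp1-/- cells complemented with human TDP1, 400 cells/well, exposed to compounds plus 20 nM camptothecin for at least 48 h at 37 C; viability read as ATP content by CellTiter-Glo luminescence.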
DT40 TDP1 no CPT = qHTS for Inhibitors of human tyrosyl-DNA phosphodiesterase 1 (TDP1): qHTS in cells in absence of CPT | DT40 Tdp1-/- hTDP1 cells, no CPT, ATP luminescence, 48 h | AID 686978, 2013 | 15% of 420,000 active | Potency, µM (highest dose often 46.2 µM), hits mostly inhibitors; further: nearly all actives have a fitted effect of over 55% in size
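Growth kinetics read by CellTiter-Glo luminescence after ≥48 hr at 37 °C. Cells: DT40 Tdp1-/- stably carrying human TDP1, 400 per well, compound exposure in the absence of CPT (DMSO vehicle).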
IL1B secr inh = blocks inflammasome-driven IL-1 beta release; THP-1 LPS/ATP IL-1B secretion, AlphaLISA, 16 h; active compounds read low; activity change, % at 57.5 µM; 4.7% of 360,000 active; in the data active means activity change below about -50%; inconclusive means mostly about -30% to -49%
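Secreted IL-1B measured by AlphaLISA bead assay after 16 h compound exposure of THP-1 cells; compounds (final up to 57.5 uM) added 1 h before LPS (250 ng/mL) and ATP (1.25 mM) stimulation; lower signal means less secretion.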
HT1080 IDH1KD tx = kills HT-1080 cells with IDH1 knockdown; HT-1080 IDH1 knockdown viability, ATP luminescence, 48 h; 2% of 360,000 active; Potency, µM (top dose mostly 46.1 µM), actives largely listed as cytotoxic
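Knockdown cells (IDH1KD HT-1080) received compounds 2 h after plating at 750 cells/well and were kept 48 h at 37 °C in 5% FBS RPMI. A CellTiter-Glo luminescence read gave % activity for curve fitting.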
HT1080-NT tox = kills 2HG-producing HT-1080-NT fibrosarcoma cells; Potency, µM (top dose mostly 46.1 µM), most hits filed as cytotoxic; 1.6% of 360,000 active; HT-1080-NT fibrosarcoma viability, CellTiter-Glo ATP luminescence, 48 h;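 further: NT is the 2HG producing partner of a matched IDH1 knockdown line; nearly all actives have a fitted effect of over 55% in size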
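HT-1080-NT fibrosarcoma cells (2HG-overproducing), 750 cells/well in RPMI with 5% FBS, dosed after 2 h and incubated 48 h at 37C. CellTiter-Glo luminescence normalized to DMSO and no-cell wells; concentration-response curves fitted and classed.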
ALOX12 inh = inhibitors of human 12S-lipoxygenase ALOX12. P18054. 1.1% of 580,000 active. purified 12hLO, xylenol orange hydroperoxide absorbance. Potency, µM (top dose mostly 108 µM), usual class: inhibitors
Target sequence (P18054 whole entry, looked up): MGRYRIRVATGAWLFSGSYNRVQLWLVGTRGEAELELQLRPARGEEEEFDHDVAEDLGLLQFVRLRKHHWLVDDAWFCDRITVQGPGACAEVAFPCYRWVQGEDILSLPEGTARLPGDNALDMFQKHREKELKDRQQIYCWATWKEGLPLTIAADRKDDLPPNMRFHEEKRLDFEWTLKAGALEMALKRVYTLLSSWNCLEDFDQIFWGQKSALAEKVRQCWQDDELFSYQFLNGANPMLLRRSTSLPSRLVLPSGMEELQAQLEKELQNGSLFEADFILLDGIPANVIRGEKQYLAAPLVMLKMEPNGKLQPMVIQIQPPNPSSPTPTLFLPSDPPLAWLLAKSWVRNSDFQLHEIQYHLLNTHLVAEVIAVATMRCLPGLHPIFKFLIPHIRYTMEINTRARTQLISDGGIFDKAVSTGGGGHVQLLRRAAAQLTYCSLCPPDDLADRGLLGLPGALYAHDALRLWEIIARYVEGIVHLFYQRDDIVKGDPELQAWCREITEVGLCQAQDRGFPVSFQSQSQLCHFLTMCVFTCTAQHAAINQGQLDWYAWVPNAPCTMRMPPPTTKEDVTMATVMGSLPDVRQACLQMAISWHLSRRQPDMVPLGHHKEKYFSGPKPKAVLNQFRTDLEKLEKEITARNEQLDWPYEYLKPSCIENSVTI
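Purified human 12hLO at 150 nM in 25 mM Hepes, 0.01% Triton X-100, pH 7.0, preincubated 15 min at room temperature with compound. Reaction started with 40 uM arachidonic acid, 30 min at room temperature. Hydroperoxide measured by Fe-xylenol orange, 573/405 nm absorbance ratio.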
A number is an active result; . = inactive; ? = inconclusive; / = no result given; ! = not confirmed by another sample; [ ] = dose if it differs, or a comment. Many of the other results were omitted from the sample, so hits are more common in it than they were. Unless noted, the call rests on the fitted dose curve; in most records, active means well fitted curve in the direction sought with a large enough effect; inconclusive means small, poorly fitted or top-dose-only effect, or another doubt; inactive means no such curve, though single readings can be large; an effect the other way counts as inactive or inconclusive.

SMILES	TDP1 cell CPT	DT40 TDP1 no CPT	IL1B secr inh	HT1080 IDH1KD tx	HT1080-NT tox	ALOX12 inh
CCOC(=O)c1c(NC(=O)COc2ncnc3ccccc23)sc(C(C)=O)c1C	13µM	13µM	.	.	.	.
Cc1cccc(NC(=O)Nc2ccc3c(c2)N(C)C(=O)CS3)n1	?	?	-56	.	.	.
COc1ccc(COc2cc(-c3cccc(OC)c3)nc3ccc(NC(=O)c4ccc(C)cc4)cc23)cc1	?	13µM	.	13µM	13µM	.
CCCCN(CCCNC(=O)c1ccc(CS(=O)(=O)c2c(Cl)cccc2Cl)o1)Cc1ccccc1	?	?	.	.	?	.
O=C(c1ccc2c(c1)CCN2S(=O)(=O)c1ccc(Cl)cc1)N1CCN(c2ccccc2)CC1	11.6µM	20.6µM	/	/	/	.
Oc1ccc(Nc2nc(N3CCCC3)c3ccccc3n2)cc1	26µM	21µM	-99	?	?	?
Cc1ccc(NS(=O)(=O)c2ccc(Br)cc2)nc1	.	.	.	.	.	.
C[S+](=O)([O-])N1CC2(CCN(Cc3cccnc3)CC2)Cc2ccccc21	/	/	/	/	/	.[6.33 µM]
COc1cc(OC)c(NC2=C(c3ccc(C(F)(F)F)cc3)C(=O)c3ccccc32)cc1Cl	?	23.1µM	/	/	/	.
Cc1cc(N2CCN(C)CC2)nc2ccc(NC(=O)c3ccccc3F)cc12	18.4µM!	?	-56.0	?	.	.
COc1ccc(-c2csc(NC(=S)NC(=O)/C=C/c3ccccc3)n2)cc1Br	?	23µM	.	.	.	.
COc1ccc(-c2cnc3c(NC(C)=O)cc(-c4cccc(C(=O)N(C)C)c4)cn23)cc1OC	20.6µM	13µM	.	.	.	.
Cc1ccc(S(=O)(=O)N2CCCC(C(=O)N3CCCc4ccccc43)C2)cc1 (configuration not stated)	20.6µM	20.6µM	.	.	.	?
O=S(=O)(Nc1cc(Cl)ccc1-n1cncn1)c1ccc(F)cc1	?	?	.	.	.	?
CCc1cccc(CC)c1NC(=O)COC(=O)c1cc(C)nc2ccccc12	/	/	/	/	/	.
CCOc1cccc(/C=N/NS(=O)(=O)c2ccc(C)c([N+](=O)[O-])c2)c1O	.	.	.	.	.	.
CCOC(=O)c1oc2ccccc2c1NC(=O)c1ccco1	?	?	.	.	.	.
Cc1ccc(OCC(=O)Nc2ccc3nc(Nc4cccc(Cl)c4)cc(C)c3c2)cc1	.	.	/	/	/	.
COc1ccc(OCc2cc(C(=O)N(C)CCCO)n[nH]2)c(Cl)c1	/	/	/	/	/	.
CCC(C)Nc1nc(C)nc2c1oc1ccccc12 (configuration not stated)	18.4µM	16.4µM	.	.	.	?
CC(=O)Nc1ccc(Sc2ccc([N+](=O)[O-])o2)cc1	2.6µM	2.6µM	-97	5.8µM	4.1µM	?
O=C(NC(O)C(=O)c1ccc(F)cc1)c1ccccc1 (configuration not stated)	/	/	/	/	/	.
CNc1ccc(OC(F)(F)Cl)cc1	/	/	/	/	/	.
Nc1ccc2c(c1)C(=O)c1ccc(N)cc1-2	.	.	-76	.	.	.
O=C(NCCc1csc(-c2ccccc2)n1)c1ccco1	18µM	?	?	.	.	.
SMILES	TDP1 cell CPT	DT40 TDP1 no CPT	IL1B secr inh	HT1080 IDH1KD tx	HT1080-NT tox	ALOX12 inh
CC(=O)Nc1cccc(Oc2nc(NCC3CC3)nc3ccsc23)c1	16µM	21µM	.	.	.	.
Cc1cnc(C)c(-c2cc(F)cc3c2OC(CNC(=O)c2cc(Cl)ccc2F)C3)n1 (configuration not stated)	.	.	/	/	/	.
O=C(NCc1cccnc1)C1CCN(Cc2cc3ccccc3n2Cc2cccc(Cl)c2)CC1	?	18µM	/	/	/	.
CN(C(=O)c1oc(=O)c2ccccc2c1-c1ccccc1)c1cccc(Cl)c1	18µM	23µM	/	/	/	.
O=C(CSc1nc2cc3ccccc3cc2[nH]1)Nc1ccc(F)cc1	?	23µM	.	?	?	.
COc1ccc(C[C@@H]2OC3(C=CC(=O)C=C3)O[C@H]2Cc2ccc(OC)cc2)cc1	0.411µM	0.366µM	-77.1	1.3µM	5.17µM	/
O=C(Cn1nc(-c2ccccc2)c2ccccc2c1=O)Nc1ccc(C(=O)N2CCCCC2)cc1	/	/	/	/	/	.
C[C@@H](CN(C)C)CN1c2ccccc2Sc2ccccc21	?	?	/	/	/	.[22.9 µM]
O=C(CCCc1ccccc1)N1CCN(c2ccc([N+](=O)[O-])cc2)CC1	18.4µM	18.4µM	.	.[9.24 µM]	.	.
O=C(Nc1cccc(S(=O)(=O)N2CCCC2)c1)c1cc(=O)[nH]c2ccccc12	.	.	.	.	.	.
Cc1cccc(C(=O)Nc2ccc(S(=O)(=O)N3CCC(c4nc5ccccc5s4)CC3)cc2)c1	.	?	/	/	/	.
COCc1nc2ccccc2n1Cc1ccccc1C	?	?	.	.	.	.
COc1ccc(C2=CC(=O)C[C@H](c3ccc(F)cc3)C2)cc1F	20.6µM	?	.	.	.	.
COc1cccc(N=Cc2nc(-c3ccccc3)oc2OC(C)=O)c1	.	.	.	.	.	.
CCC(NC(=O)c1coc(COc2ccc(F)cc2)n1)c1ccncc1 (configuration not stated)	/	/	/	/	/	.
CCOC(=O)C1=C(CC)Nc2ccccc2N=C1NC(=O)c1ccc(C)c(S(=O)(=O)N2CCOCC2)c1	16.4µM	?	.	.	.	.
CCOC(=O)N/N=C/c1ccccc1OCC(=O)O	/	/	/	/	/	.
COC(=O)c1c(S(=O)(=O)N2CCCCCCC2)sc2c1CCN(C(=O)C1CC=CCC1)C2 (configuration not stated)	/	/	/	/	/	.
O=C1CCCC2=C1C(c1cc(Cl)ccc1OCc1ccc([N+](=O)[O-])cc1)C1=C(CCCC1=O)O2	/	/	/	/	/	.
COC(=O)CNC(c1ccccc1)c1cc(Br)ccc1N (configuration not stated)	.	?	.	.	.	.
CN(C)CCN1CCN(C2CN(CCc3ccccc3)S(=O)(=O)C2)CC1 (configuration not stated)	.	?	.	.	.	.
COc1ccc(CCN(C(=O)C(F)(F)F)C(C(=O)NC2CCCC2)c2cccs2)cc1OC (configuration not stated)	7.3µM	1.8µM	.	.	.	.
CN(Cc1ccccc1)C(=O)c1ccc2c(c1)N(Cc1ccccc1Cl)C(=O)c1ccccc1S2	?	?	/	/	/	.
CC(C)CC(=O)NC(Nc1ccccc1F)C(Cl)(Cl)Cl (configuration not stated)	?	?	.	.	.	.
